High-throughput results deposited in PubChem by SRMLSC.
Hits are enriched below; roughly 6.5% of the tested compounds scored in any of these assays.
Spn DPM-DC inh = S. pneumoniae DPM-DC inhibition | purified DPM-DC, PK/LDH coupled NADH fluorescence | calls only at 10 µM | 0.49% of 65,000 active;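 active = the 320 compounds with the highest percent inhibition in the single-dose primary screen, excluding strongly autofluorescent ones, cut at about 32% in these data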;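 also: kinetic rate of NADH fluorescence loss reporting ADP formed by the decarboxylase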
Abs 340nm = compound absorbs light at 340 nm | compound absorbance at 340 nm, fold over control | fold change at 10 µM | 65,000 tested, under 10 active | AID 708;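 active = at 10 µM dose, initial 340 nm absorbance at least 2 fold that of control wells; inactive = change under 2 fold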;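 also: initial absorbance extrapolated from kinetic A340 decline of NADH oxidation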
PMK inhibit = inhibitors of Streptococcus pneumoniae phosphomevalonate kinase; 0.49% of 65,000 active; inhibition, % at 10 µM; AID 539; purified PMK, PK/LDH-coupled NADH absorbance 340 nm;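 active = top-ranked compounds by inhibition in the single 10 µM screen, taking a fixed number of the strongest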;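 also: 0% = full reaction with DMSO carrier and 100% = background rate without enzyme reaction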
Autofluor 339 = intrinsic fluorescence of library compounds, ex339/em460 – biochemical, MLSMR library, data from DPM-DC assay, artefact control, profiling panel | compound autofluorescence, ex339/em460 nm, NADH buffer; stronger effect = higher value; 1 = no-compound wells, NADH background | fluorescence fold increase at 10 µM | 5.5% of 65,000 active | AID 709;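 active = at 10 µM, mean starting fluorescence two-fold or more over control wells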;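 also: signal is the first read of a kinetic run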
NADH coupling = inhibitors of enzymes used to reach an NAD/NADH endpoint; 0.02% of 65,000 active; coupled PK/LDH NADH assays, four targets; IC50, µM (titrated, usually from 10 µM), for inactives: top-dose inhibition; AID 774;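 active = single-dose screening hits from any of four coupled enzyme assays that gave an IC50 when retested across doses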;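 also: the DPM-DC format reads NADH fluorescence rather than 340 nm absorbance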
Spn MK inh = S. pneumoniae mevalonate kinase inhibition; purified MK, PK/LDH-coupled NADH absorbance 340 nm; inhibition, % at 10 µM; 0.48% of 65,000 active;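 active = ranked among the strongest by inhibition in the single 10 µM screen, a fixed top-ranked set picked for dose follow-up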
Numbers without * were called inactive; i = inactive; . = not tested or not shown; + = active, no number.

SMILES	Spn DPM-DC inh	Abs 340nm	PMK inhibit	Autofluor 339	NADH coupling	Spn MK inh
CCC(Sc1nccn1C)C(=O)Nc1nnc(C)s1 (centres undefined)	i	1.03	13.0	1.05	7.0%	7.0
CCCCOc1ccc(Cl)cc1CSc1nnc(CC)n1N	i	0.98	6.0	1.05	5.0%	10.0
COC(=O)c1[nH]c2cccc(OC)c2c1NC(=O)CN1CCN(c2cccc(OC)c2)C(C)C1 (centres undefined)	i	1.06	10.0	2.95*	13.0%	4.0
CN(C)c1ccc(-c2noc(-c3ccccc3O)n2)cc1	.	1.03	8.0	5.27*	8.0%	8.0
CC1Cc2nc(SCC(=O)Nc3ccc4c(c3)OCO4)n(CCc3ccccc3)c(=O)c2S1 (centres undefined)	+	1.09	3.0	0.92	13.0%	1.0
CCOC(=O)Nc1nnc(CCc2ccccc2)s1	i	1.05	9.0	2.64*	8.0%	7.0
COc1cccc(-c2cc(C(=O)Nc3ccccc3SC)no2)c1	i	1	10.0	1.44	5.0%	4.0
O=C(O)CCC(=O)Nc1ccc(-c2nnc(-c3ccco3)o2)cc1	.	1.09	4.0	2.14*	3.0%	2.0
COc1ccc2c(c1)N(C)C(=O)CC(c1ccccc1)=N2	i	1.09	3.0	1.07	3.0%	5.0
O=C(CN1CCC2(CC1)OCCO2)c1ccc2cc[nH]c2c1	i	1.1	13.0	3.23*	10.0%	0.0
CCOC(=O)Cc1c(C)nc2c(-c3ccc(Cl)cc3)c[nH]n2c1=O	.	1.12	8.0	2.12*	7.0%	5.0
COc1ccc(-c2cc3ccccc3oc2=O)cc1NC(=O)c1ccc(Br)o1	.	1.16	0.0	3.84*	1.0%	2.0
CCCn1c(CCC(=O)O)ccc1-c1ccc(F)cc1	i	1.07	6.0	2.01*	8.0%	9.0
COc1cc(NC(=O)CN2C(=O)c3ccccc3S2(=O)=O)c(OC)cc1Cl	i	1.01	6.0	1.05	2.0%	1.0
O=C1CCC(C(=O)N(c2ccccc2)C2(C(=O)NC3CCCCC3)CCCCC2)N1 (centres undefined)	i	1.02	6.0	1.1	3.0%	3.0
Cc1nc2c(c(=O)n1Cc1ccccc1Cl)c1nc3ccccc3nc1n2Cc1ccco1	i	1.07	7.0	2.33*	7.0%	13.0
CCOC(=O)N1CCN(C(=O)c2ccc(N3C(=O)c4ccccc4C3=O)cc2)CC1	i	1.02	1.0	1.12	4.0%	9.0
Cc1nc2nc(C)c(CCC(=O)N3CCOCC3)c(C)n2n1	+	1	6.0	0.68	15.0%	4.0
CC1(C)CC(C)(O)P(=O)(c2ccccc2)O1 (centres undefined)	i	0.97	30.0*	1.09	14.0%	11.0
Cc1ccccc1-n1c(=O)cc(NCc2ccc3c(c2)OCO3)[nH]c1=O	i	0.99	6.0	1.09	3.0%	3.0
COCCCn1c(=N)c(C(=O)NCC2CCCO2)cc2c(=O)n3cccc(C)c3nc21 (centres undefined)	.	1	11.0	2.89*	3.0%	11.0
O=C(O)COc1ccc2nsnc2c1Cl	.	1.03	10.0	3.73*	10.0%	9.0
CCC(=O)N1CN(S(=O)(=O)c2ccc(C)cc2)CC1C (centres undefined)	i	1	14.0	1.02	5.0%	0.0
COC(=O)N1CC(=O)N(OC)C1c1ccc(Cl)cc1Cl (centres undefined)	i	1.03	0.0	1.11	3.0%	10.0
COC(=O)c1[nH]c2ccc(C)cc2c1NC(=O)CN1CCN(c2ccccc2)CC1	i	1.05	17.0	2.13*	9.0%	10.0
SMILES	Spn DPM-DC inh	Abs 340nm	PMK inhibit	Autofluor 339	NADH coupling	Spn MK inh
Cc1ccc2[nH]c(=O)c(CN(CCCN3CCOCC3)C(=O)NC3CCCCC3)cc2c1	i	1.02	5.0	1.59	3.0%	5.0
O=C(Nc1cccc2ccccc12)c1cnccn1	i	1.01	25.0*	1.02	3.0%	9.0
COC(=O)c1ccc(OC(=O)c2ccco2)cc1	i	1.02	1.0	1.16	3.0%	7.0
Cc1oc2ccccc2c1-c1cn2c(n1)SCC2	.	1.06	17.0	3.63*	16.0%	15.0
COc1ccc(CN2C(=O)NC3(CCCCCC3)C2=O)cc1F	i	0.99	16.0	0.99	5.0%	0.0
CC(C)c1cc(NCCCN2CCOCC2)n2c(nc3ccccc32)c1C#N	.	1.08	0.0	2.3*	0.0%	0.0
Cc1cccc(-n2c(SCC(=O)NCc3ccco3)nnc2-c2ccco2)c1	i	0.99	15.0	1.05	6.0%	0.0
CCOCCOC(=O)C1=C(C)NC2=C(C(=O)CC(c3cccs3)C2)C1c1ccsc1 (centres undefined)	.	1.07	0.0	2.14*	2.0%	4.0
CCc1cc2c(=O)c(-c3cscn3)coc2c(CN(C)C)c1O	.	1.11	1.0	2.33*	4.0%	6.0
CCN(CC)CC(=O)Nc1ccc(-c2nc3cc(NC(=O)CN(CC)CC)ccc3o2)cc1	.	1.06	12.0	2.97*	4.0%	5.0
Cc1ccccc1Cn1nc(C)c(NC(=O)c2cc3nc(-c4ccco4)cc(C(F)(F)F)n3n2)c1C	i	1.08	12.0	1.83	12.0%	11.0
CC1(CCc2ccc3c(c2)OCO3)NC(=O)c2ccccc2N1 (centres undefined)	.	1.04	4.0	3.76*	5.0%	5.0
Nc1ccc(-c2nc3ccc(N)cc3o2)cc1	.	1.2	6.0	2.14*	7.0%	8.0
c1ccc(N2CCN(c3cnccn3)CC2)nc1	+	1.05	18.0	0.55	21.0%	7.0
Cc1ccc2nc3c(cc(C(N)=S)c(=N)n3CCCOC(C)C)c(=O)n2c1	i	1.05	10.0	1.51	8.0%	11.0
O=C(c1nc2nc(-c3ccc(Cl)cc3)cc(C(F)(F)F)n2n1)N1CCOCC1	.	1.14	5.0	3.18*	10.0%	15.0
CCc1ccc(CCC(=O)Nc2ccc(C)c(C)c2)o1	+	0.98	10.0	1.05	5.0%	10.0
O=C(c1cnn2c(C(F)(F)F)cc(-c3ccc4c(c3)OCO4)nc12)N1CCCCC1	i	1.04	1.0	1.37	2.0%	5.0
CCC1SC2=NC(C)=C(C(=O)OCCOC)C(c3ccc(C(=O)OC)cc3)N2C1=O (centres undefined)	i	1.06	10.0	1.03	3.0%	0.0
Cc1ccnc(NC(=O)CCC(=O)N(CC(=O)NCC2CCCO2)Cc2ccc(F)cc2)c1 (centres undefined)	i	0.97	21.0	1.07	10.0%	10.0
O=C(NCC1CCCO1)C1CC(=O)N(C2CCCCCC2)C1 (centres undefined)	i	1	27.0*	1.04	9.0%	0.0
CCn1c(SCC(=O)Nc2nc(C)c(C(=O)OC)s2)nnc1C(C)C	i	0.99	9.0	1.08	6.0%	9.0
